These results are taken from PubChem BioAssay (Tox21).

The structures appear in SMILES notation. “And” between values parts separate entries of the source, which are not always exact repeats. Equal entries are not always repeated. Inconclusive results are not listed. The source made the active and inactive calls. The call rests on the fitted dose curve; in most records, active means well fitted cell-killing curve with a large enough effect in the repeat runs; inconclusive means weak or mixed curves, or effect the other way; inactive means no such curve, though single readings can be large or run the other way.
On the % scale 0 is the no-effect control and ±100 the full control effect; potency means the concentration at half of the fitted maximal effect.

The nature of this assay: qHTS assay to identify small molecule antagonists of the glucocorticoid receptor (GR) signaling pathway - cell viability counter screen (AID 720693). Further: nearly all actives have a fitted effect of over 55% in size. The conditions noted are these: GR-bla HeLa viability, CellTiter-Glo luminescence, 18 h, with 5 nM dexamethasone present; series mostly up to 58.5 µM; viability change, negative = cytotoxic: at the top concentration. An excerpt: National Center for Advancing Translational Sciences [NCATS]
NIH Chemical Genomics Center [NCGC]
U.S. Environmental Protection Agency [EPA]
National Institutes of Environmental Health Sciences [NIEHS]
National Toxicology Program [NTP]
U.S. Food and Drug Administration [FDA]
The Glucocorticoid receptor (GR) is one of the members of the nuclear receptor family of ligand-dependent transcription factors. GR plays a critical role in carbohydrate, protein and lipid metabolisms and programmed cell death. CellSensor GR-bla HeLa cell line (Invitrogen) contains a beta-lactamase reporter gene under the control of the glucocorticoid response element stably integrated into HeLa cells, a cervical cancer cell line that expresses glucocorticoid receptor. The activation of the reporter gene under culture conditions can be detected by fluorescence intensity. This cell line has been used to screen the Tox21 10K compound library and to identify the compounds that inhibit the GR signaling. The cytotoxicity of the Tox21 compound library against the GR-bla HeLa cell line was tested in parallel by measuring the cell viability using CellTiter-Glo assay in the same wells.
Tox21 Assay Protocol Summary:
The GR-bla HeLa cells were dispensed at 1500 cells/5 ul/well in 1536-well black wall/clear bottom plates using a Multidrop Combi (ThermoFisher Scientific, Waltham, MA) dispenser. After the assay plates were incubated at a 37 C/5% CO2 incubator for 4 hours, 23 nL of compounds dissolved in DMSO, positive controls or DMSO only was transferred to the assay plate by a pintool station (Kalypsys, San Diego, CA), followed by addition of 1 uL of dexamethasone (5 nM, final concentration in the well). The plates were incubated at 37 C for 18 hours. After 1 uL of LiveBLAzerTM B/G FRET substrate was added using a Flying Reagent Dispenser (Aurora Discovery, San Diego, CA), the plates were incubated at room temperature (RT) for 2 hours, and fluorescence intensity was measured by an Envision plate reader (PerkinElmer, Shelton, CT). After measurement of bla assay, 3 ul CellTiter-Glo (Promega, Madison, WI) was added to measure the cytotoxicity and the plates were then incubated at RT for 30 min. The luminescence was measured using a ViewLux (Perkin Elmer) plate reader.
Take `Nc1nc(N)nc(-c2cc(Cl)ccc2Cl)n1`: the “viability change, negative = cytotoxic” value was -0.814% (inactive). The same measure, in the same setting: for `O=C1CCCCCCCCCCCCCCCO1` the value was 0.555% (inactive); for `CC1(C)CCC[C@]2(C)[C@H]3CCO[C@]3(C)CC[C@@H]12`, -0.187% (inactive). As to `CC(CCc1ccccc1)NCC(O)c1ccc(O)c(C(N)=O)c1` (stereo not given), the “viability change, negative = cytotoxic” value is 5.09% (inactive). Turning to `O=c1oc2cc(O)ccc2c2oc3cc(O)ccc3c12`, the “viability change, negative = cytotoxic” value is -7.15% (inactive). On the same count and under the same terms, for `NC(=O)c1cccc([N+](=O)[O-])c1` the value was 5.2% (inactive). The same measure, in the same setting: for `C=CCCC(=O)/C=C/C1C(C)=CCCC1(C)C` (stereo not given) the value was -4.79% (inactive).

Take `C#C[C@]1(O)CC[C@H]2[C@@H]3[C@H](C)CC4=C(CCC(=O)C4)[C@H]3CC[C@@]21C`: the “viability change, negative = cytotoxic” value was -6.28% (inactive). The same measure, in the same setting: for `CC(=O)Oc1cc2c(s1)CCN(C(C(=O)C1CC1)c1ccccc1F)C2` (stereo not given) the value was -4.63% (inactive); for `ClCCl`, -0.92% (inactive); for `CC(C)OC(=O)C(O)(CC(=O)O)CC(=O)O`, 4.88% (inactive). Turning to `O[C@@H]([C@H](O)[C@H](O)CBr)[C@H](O)CBr`, the Potency entry is “inactive”.

On to `Clc1nnc(Cl)c2ccccc12`, for which the “viability change, negative = cytotoxic” value is -8.4% (inactive). Still for that read-out and setting: the result for `Nc1cc(Cl)c(O)c(Cl)c1` reads -1.39% (inactive); that for `CCCCC(CC)COC(=O)CCCCC(=O)OCc1ccccc1` (stereo not given), -4.85% (inactive).

Take `O=c1[nH]c2ccccc2n1CCCN1CCN(C(c2ccccc2)c2ccccc2)CC1`: the “viability change, negative = cytotoxic” value was -4.85% (inactive). Turning to `OC/C=C/CO`, the “viability change, negative = cytotoxic” value was 7.7% (inactive). `CC(=O)CC(=O)Nc1ccc(S(=O)(=O)O)cc1`: the “viability change, negative = cytotoxic” value is 10% (inactive). As for `O=C(O)c1cc(N=Nc2ccc([N+](=O)[O-])cc2)ccc1O`, the Potency was 21.5 µM (active). As for `Cc1nc2n(c(=O)c1CCN1CCC(c3noc4cc(F)ccc34)CC1)CCCC2`, the “viability change, negative = cytotoxic” value is 12.8% (inactive). Same read-out and setting: the result for `CN(C)Cc1ccccc1O` reads -2.66% (inactive). For the compound `CCN(CCN)c1cccc(C)c1`, the Potency entry was “inactive”. For `C=CC(C)(CCC=C(C)C)OC=O` (stereo not given), the “viability change, negative = cytotoxic” value was -7.59% (inactive). In the case of `CC(C)(C)c1csc(-c2cc3cc(OCc4ccccc4CC(=O)O)ccc3o2)n1`, the Potency was 49 µM (active). Take `COc1cccc2c1C(=O)c1c(O)c3c(c(O)c1C2=O)C[C@@](O)(C(C)=O)C[C@@H]3O[C@H]1C[C@H](N)[C@H](O)[C@H](C)O1`: the Potency was 7.56 µM (active) and 2.2 µM (active). Take `O=c1c(O)c(-c2ccc(O)cc2O)oc2cc(O)cc(O)c12`: the “viability change, negative = cytotoxic” value is 1.58% (inactive). Still for that read-out and setting: the result for `COc1cccc(OC)c1C(=O)O` reads 1.88% (inactive). For the compound `CC(C)(C)c1ccc(C(O)CCCN2CCC(C(O)(c3ccccc3)c3ccccc3)CC2)cc1` (stereo not given), the Potency entry was “inactive”.

As to `Cc1c(F)c(N2CCNC(C)C2)cc2c1c(=O)c(C(=O)O)cn2C1CC1` (stereo not given), the “viability change, negative = cytotoxic” value is -13.2% (inactive). `C[C@@H](O)[C@H](N)C(=O)O`: the “viability change, negative = cytotoxic” value is 20.9% (inactive). The same measure, in the same setting: for `O=C1NC(=O)[C@@H]2CC=CC[C@H]12` the value was -3.95% (inactive); for `CCCCCCC1CCCC(=O)O1` (stereo not given), -4.22% (inactive). Turning to `O=C(O)c1cc(=O)c2ccccc2o1`, the “viability change, negative = cytotoxic” value was 6.87% (inactive). As for `c1ccsc1`, the “viability change, negative = cytotoxic” value is 10.4% (inactive).

Turning to `CC1=Nc2ccccc2C1(C)C`, the “viability change, negative = cytotoxic” value was 4.17% (inactive). As to `O=C(O)c1ccc2cc(C(=O)O)ccc2c1`, the “viability change, negative = cytotoxic” value is -1.32% [at 78.9 µM] (inactive). On the same count and under the same terms, the result for `OC1CCCc2ccccc21` (stereo not given) reads 23.2% [at 78.9 µM] (inactive). Same read-out and setting: for `Cc1ccc(N/N=c2\c(=O)cc/c(=N\Nc3ccc(S(=O)(=O)O)cc3)c2=O)c(C)c1` the value was -3.25% (inactive). `CCCCCCCCCCCCCC[N+](C)(C)Cc1ccccc1`: the Potency was 21.3 µM (active) and 24.9 µM (active). For the compound `Cc1ccc(O)c(N)c1`, the “viability change, negative = cytotoxic” value was 0.321% (inactive).
